Screens deposited in PubChem by National Center for Advancing Translational Sciences (NCATS).
TRPV1 ag: activates the human vanilloid receptor TRPV1. 320,000 compounds, 0.19% hits. Q8NER1. AID 540275. TRPV1-expressing cells, Fluo-8 calcium influx, agonist mode. activation, % at 8.33 µM; in the data active means activation above about 80%; inconclusive means between about 30% and that limit; further: 0% is about no effect
Target sequence (Q8NER1 whole entry, looked up): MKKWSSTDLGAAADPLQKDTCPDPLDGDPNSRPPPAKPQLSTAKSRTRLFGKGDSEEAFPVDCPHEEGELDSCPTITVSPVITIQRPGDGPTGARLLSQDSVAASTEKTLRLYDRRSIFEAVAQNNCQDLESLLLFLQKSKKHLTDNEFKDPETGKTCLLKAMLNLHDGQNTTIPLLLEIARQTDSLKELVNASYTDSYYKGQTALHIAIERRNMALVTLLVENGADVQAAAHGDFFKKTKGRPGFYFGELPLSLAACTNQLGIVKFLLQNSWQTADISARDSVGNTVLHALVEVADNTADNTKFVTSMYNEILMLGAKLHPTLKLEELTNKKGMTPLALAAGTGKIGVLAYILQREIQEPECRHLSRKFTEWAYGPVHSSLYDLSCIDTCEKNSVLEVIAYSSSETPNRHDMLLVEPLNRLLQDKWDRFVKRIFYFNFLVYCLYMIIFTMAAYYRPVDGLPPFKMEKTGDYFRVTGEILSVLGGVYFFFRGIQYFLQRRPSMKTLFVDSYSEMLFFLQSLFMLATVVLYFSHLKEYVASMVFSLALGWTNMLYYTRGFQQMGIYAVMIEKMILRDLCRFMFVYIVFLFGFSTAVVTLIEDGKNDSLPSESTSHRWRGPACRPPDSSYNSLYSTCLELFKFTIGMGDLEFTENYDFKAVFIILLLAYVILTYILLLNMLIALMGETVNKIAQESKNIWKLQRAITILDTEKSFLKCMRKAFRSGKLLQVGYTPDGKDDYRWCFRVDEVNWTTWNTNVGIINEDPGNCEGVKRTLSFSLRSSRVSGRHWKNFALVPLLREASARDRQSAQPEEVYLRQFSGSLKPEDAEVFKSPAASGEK
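Fluo-8 calcium influx in TRPV1-expressing cells, kinetic read (ex 480/em 520 nm). Compound added and read 3 min for agonist activity, followed by capsaicin at EC20 final and 2 min further read for enhancement.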
p53 reactivation: restores transcriptional activity of mutant p53. Potency, µM (titrated, usually from 92.2 µM), for inactives: top-dose activity change, positive = activation, hits mostly activators. H1299 p53-A138V BP100-luciferase reporter, luminescence, 24 h. 320,000 compounds, 0.063% hits; active means well fitted activation curve with a large enough effect; inconclusive means small, poorly fitted or top-dose-only effect; inactive means no such curve, though single readings can be large or run the other way; further: potency means the concentration at half of the fitted maximal effect; % of control where 0% means no effect; nearly all actives have a fitted effect of over 45% in size
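p53-null H1299 cells stably carrying temperature-sensitive p53-A138V and a BP100-luciferase reporter were pinned with compounds (4-point, 1:5 series) and held 24 hrs at 37 deg C. Luminescence was read 10 min after detection reagent.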
hERG WT inh: inhibitors of human wildtype KCNH2 potassium channel; Q12809; U2OS, BacMam KCNH2, thallium flux FluxOr; stronger effect = lower value; activity change, % at 1.84 µM; 340,000 compounds, 0.37% hits; AID 720551;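 active means maximum activity change below -70%; inconclusive means maximum activity change between -70% and -50%; inactive means maximum activity change above -50%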; further: on the % scale 0 is the no-effect control and ±100 the full control effect
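U2OS cells transduced with wild-type KCNH2 virus are loaded with FluxOr dye for 45 min, and thallium flux is measured in kinetic reads before and after stimulation buffer. Rate constants are normalized to DMSO controls.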
KCNH2 3.1 inh: KCNH2 3.1 (human) potassium channel inhibition; U2OS KCNH2 3.1, thallium flux FluxOr; stronger effect = lower value; activity change, % (tested at about 1.8 µM); 340,000 compounds, 0.95% hits; AID 720553;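 active means maximum activity change below -70%; inconclusive means maximum activity change from -70% to -50%; inactive means maximum activity change above -50%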;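 further: thallium influx rate constant from kinetic fluorescence after stimulation buffer; on the % scale 0 is the no-effect control and ±100 the full control effect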
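Thallium flux read-out: FluxOr dye with Red40 quencher in HBSS/HEPES, 45 min at RT. Rate constants from kinetic reads were normalized to positive and negative DMSO controls. Cells: U2OS virally expressing the 3.1 isoform.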
TRPV1 PAM: human TRPV1 potentiation. TRPV1-expressing cells, Fluo-8 calcium influx, capsaicin EC20 potentiation. 320,000 compounds, 0.02% hits. Q8NER1. potentiation, % at 8.33 µM; in the data active means potentiation above about 80%; inconclusive means between about 30% and that limit; further: 0% is about no effect
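TRPV1-expressing cells were cultured overnight at 35.5C and loaded with Fluo-8 calcium dye for 40 to 90 min at room temperature. After a 10 s baseline, compound was added and calcium influx was read kinetically for 3 min (ex 480/em 520 nm).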
ClpP mod: qHTS Assay for Activators of ClpP. ATP-dependent Clp protease proteolytic subunit (Bacillus subtilis (strain 168)), P80244. purified B. subtilis ClpP, FRET peptide cleavage, 20 min. Potency, µM (doses to about 57.5 µM), inactives show top-dose activity change, negative = active. 340,000 compounds, 1.9% hits; active means well fitted falling curve with a large enough effect; inconclusive means small, poorly fitted or top-dose-only effect; inactive means no such curve, though single readings can be large or run the other way; further: potency means the concentration at half of the fitted maximal effect; the source files actives as falling curves though it sought activators and does not explain the sign; nearly all actives have a fitted effect of over 65% in size
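Purified B. subtilis ClpP, 10 microg/mL final in Tris/HCl pH8 with KCl, BSA, glycerol and Tween-20, cleaved an Abz/nitrotyrosine-quenched decapeptide. Fluorescence (ex 320, em 430) was read at 0 and 20 min at room temperature. Delta was normalized to 5.8 microM ADEP and DMSO/no-enzyme controls.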
Starred values were filed as active, the others as inactive; ? = inconclusive; · = no result shown; ! = not active in a repeat; [ ] = remark or other dose. In the library only some 2.6% were active in any assay of this set; here they are far more common.

SMILES	TRPV1 ag	p53 reactivation	hERG WT inh	KCNH2 3.1 inh	TRPV1 PAM	ClpP mod
Cc1cccc(Nc2nc(NCCCN3CCOCC3)nc(N)c2[N+](=O)[O-])c1	0.5	-16.7%	-30.1	-1.6	1.0	20µM*
Cc1oc2c(CN(C)C)c(O)ccc2c(=O)c1-c1cscn1	-4.0	3.7%	-2.9	-3.4	1.7	25.1µM*
COCCOC(=O)c1cc(C(=O)c2cc(F)ccc2O)coc1=N	-2.2	5.2%	-6.9	8.0	5.8	15.8µM*
COCCNC(=O)c1c(C)oc2nc(C)nc(N3CCOCC3)c12	·	·	·	·	·	0.2%
O=C(N/N=C/c1ccccc1)c1n[nH]c2c1CCCC2	83.3*	-0.9%	2.0	1.5	-19.3	·
COc1cccc(NC(=O)N2CCN(c3cccc(C)c3)C(C)C2)c1 (stereo not drawn)	0.7	4.8%	-7.0	-10.2	-10.5	-0.1%
CCC(C)NC(=O)CSc1nnc(-c2cc(-c3cccs3)nc3ccccc23)o1 (stereo not drawn)	-3.1	-9.0%	-30.6	-1.5	12.1	25.1µM*
Cc1ccc(C)n1-c1c(C(=O)NCC(C)c2ccccc2)sc2ncccc12 (stereo not drawn)	·	·	·	·	·	6.6%
COc1ccc(NC(=O)C2Cc3c(-c4cccc(C(N)=O)c4)ccnc3O2)cc1 (stereo not drawn)	·	·	·	·	·	0.9%
N#Cc1cnn2cc(-c3ncc(C(F)(F)F)cc3Cl)cnc12	0.5	1.0%	-7.8	-14.2	0.8	28.2µM*
O=C(COc1ccc(Br)cc1)Nc1ccc(-c2nnc(-c3ccco3)o2)cc1	0.6	?	-9.2	-30.6	28.4	10µM*
c1ccc(-c2nc3nonc3c3nc4ccccc4n23)cc1	-1.2	10.2%	5.3	-79.8*	7.7	-8.0%
CC(C)Cc1nc(N2CCCCC2)c(C#N)c2c1CCC2	6.3	?	1.9	-8.1	-2.8	35.5µM*
CCCOc1ccc(-c2nc(C#N)c(N3CCc4ccccc4C3)o2)cc1	-0.6	5.6%	-3.3	-18.5	-0.2	15.8µM*
CCOC(=O)[C@H]1[C@H]2COc3ccccc3[C@@H]2N2C(=O)c3cc(OC)ccc3NC(=O)[C@@]12C	?	-7.6%	4.5	-9.8	3.2	-25.7%
ClC(Cl)c1nnc(-c2ccccc2)c(-c2c[nH]c3ccccc23)n1	4.4	-7.6%	-1.3	-1.0	7.8	25.1µM*
CCOC(=O)C1=CCC(c2cccc(C)c2)N(S(=O)(=O)c2ccc(C)cc2)C1 (stereo not drawn)	·	·	·	·	·	-5.7%
Cc1cccc(N2CC(C(=O)OCC(=O)Nc3sccc3C(N)=O)CC2=O)c1C (stereo not drawn)	·	6.0%	2.4	27.9	·	·
O=C(Cc1ccccc1)Nc1ccccc1C(=O)Nc1ccccc1	?	9.0%	5.6	-123.3*	-11.9	1.1%
O=C(NCCc1ccccc1)c1ccc(CSc2nc3cccnc3n2Cc2ccccc2F)cc1	·	·	·	·	·	4.5%
O=C(NCCc1ccccc1)c1nnc(Cc2cccc(F)c2)o1	·	·	·	·	·	-4.2%
CCOC(=O)c1[nH]c2ccc(Br)cc2c1NC(=O)CCN1CCCCC1	21.4	-5.1%	·	·	-16.8	·
COc1ccccc1C(=O)OCC(=O)c1cccc([N+](=O)[O-])c1	2.5	3.2%	7.3	19.7	2.6	1.1%
Cc1nc2c(c(=O)n1CCC1=CCCCC1)c1nc3ccccc3nc1n2/N=C/c1ccco1	-0.2	16.3%	1.4	-16.0	7.1	-11.8%
O=C(O)/C=C\C(=O)Nc1ccccc1C(=O)NCc1ccccc1	0.8	2.3%	3.5	-22.8	10.5	3.98µM*
SMILES	TRPV1 ag	p53 reactivation	hERG WT inh	KCNH2 3.1 inh	TRPV1 PAM	ClpP mod
CC(=O)c1ccc(N2CCN(C(=O)c3n[nH]c4ccccc34)CC2)cc1	18.8	-1.9%	4.7	-12.3	-7.3	·
S=c1nc(Cc2ccc(Cl)cc2)[nH]c2ccccc12	1.5	-0.1%	-150.2*	2.4	6.3	·
O=C(Nc1ccc(Cl)c(S(=O)(=O)N2CCCCC2)c1)C1=COCCO1	?	3.4%	4.9	-14.7	-3.0	14.1µM*
CN(CC(=O)Nc1ccccc1Br)C(=O)c1ccccc1-c1nc2ccccc2s1	?	-39.2%	-5.7	-8.1	-23.5	28.2µM*
Cc1cc(-c2csc(NC(=O)c3cccc(S(=O)(=O)N(C)C)c3)n2)c(C)n1-c1ccccc1	2.8	9.7%	-0.2	-16.0	2.9	14.1µM*
O=C(COc1ccc2c(c1)CCC2)Nc1ccccn1	?	-7.0%	6.3	-1.1	-29.0	1.5%
COc1ccc(OC)c2c(/C=C/c3c(C)[nH]c4ccccc34)ccnc12	·	·	·	·	·	0.1%
COc1ccc(Nc2nc(N)c3cc(OC)c(OC)cc3n2)cc1	·	·	·	·	·	-17.6%
C=CCOc1ccc(C2OC34CCCCC3C(C#N)(C#N)C2(C#N)C(=N)O4)cc1 (stereo not drawn)	-1.4	1.5%	0.5	-4.5	15.0	22.4µM*
CCOC(=O)N1CCN(C(=S)NC(=O)c2ccc(F)cc2)CC1	2.0	1.3%	-4.7	-72.5*	3.9	·
Cc1ccc(/C=C2\CCCC3=C2NC(=S)NC3c2ccc(C)cc2)cc1 (stereo not drawn)	2.0	5.4%	-0.2	8.5	3.2	15.8µM*
COCCn1ccc2c(OCC(=O)NCc3ccccc3)cccc2c1=O	1.2	-8.4%	1.3	6.1	8.8	-30.0%
CC(C)(C)NC(=O)C(CCc1ccccc1)n1c(=O)c(-c2cc3ccccc3[nH]2)nc2ccccc21 (stereo not drawn)	·	·	·	·	·	-21.0%
CCOC(=O)CC1(C)NC(=O)c2c(C)sc(C(=O)OCC)c2N1 (stereo not drawn)	2.5	4.7%	-5.8	0.3	9.8	?
COC(=O)c1c(NC(=O)c2ccco2)sc2c1CCC2	-6.5	-3.1%	-0.6	25.3	-4.9	173.9%
COc1ccc(S(=O)(=O)N(CC(=O)N/N=C/c2cccs2)c2cc(C)cc(C)c2)cc1OC	0.9	-14.4%	0.7	-94.9*	8.5	-0.7%
O=C(Nc1ccccc1C(=O)Nc1ccccc1)c1ccccc1F	?	3.8%	-4.5	-6.0	-8.2	-2.8%
COc1cc(/C=C/C(=O)c2c(O)cc(C)oc2=O)cc(OC)c1O	-2.3	5.6%	-1.7	17.2	5.7	28.2µM*
O=C(/C=C/c1ccco1)Nc1cccc(S(=O)(=O)N2CCOCC2)c1	29.7	4.8%	-106.7*	7.0	-19.9	-2.9%
CN(C)c1ccc(CNC(=O)c2ccc(Cn3c(=O)c4cccn4c4cccnc43)cc2)cc1	·	·	·	·	·	-20.9%
O=c1c2ccccc2ncn1Cc1ccco1	-0.2	4.0%	-1.4	-4.9	-4.6	-9.4%
CC1CCCCN1S(=O)(=O)c1ccc(N(C(=O)c2cnccn2)C(C(=O)NC2CCCCC2)c2cccs2)cc1 (stereo not drawn)	18.8	-4.8%	-71.1*	7.4	-13.7	-2.7%
COC(=O)c1[nH]c2ccc(C)cc2c1NC(=O)CCN1CCN(Cc2ccc3c(c2)OCO3)CC1	0.2	-2.8%	21.6	-34.7	17.3	20µM*
